High-throughput results: PubChem BioAssay, National Center for Advancing Translational Sciences (NCATS)
AMA1 RON2 block = qHTS for Inhibitors of AMA1-RON; Towards Development of Antimalarial Drug Lead: Primary Screen. Plasmodium falciparum AMA1 (3D7) - RON2 peptide interaction. AlphaScreen AMA1-biotinylated RON2 peptide binding. Potency, µM (doses to about 58.2 µM), for inactives: top-dose activity change, negative = inhibition, actives largely listed as inhibitors. hit rate 0.2% among 360,000. AID 720542, 2013;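 further: 0% = vehicle wells and -100% = peptide control; nearly all actives have a fitted effect of over 45% in size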
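AMA1 (3D7) with his tag at 25 nM final met compounds first, then biotinylated RON2 peptide at 25 nM; detection used donor plus acceptor beads, 10 µg/mL apiece, read by AlphaScreen after 30 min at room temperature.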
TbPYK inhibitor = qHTS of Trypanosoma Brucei Inhibitors; pyruvate kinase (Trypanosoma brucei), Q57TT1; TbPYK enzyme, Kinase-Glo Plus ATP luminescence, 45 min; hit rate 0.12% among 410,000; Potency, µM (top dose mostly 76.8 µM), for the others: at the top dose activity, negative = inhibition, most hits filed as inhibitors; further: on the % scale 0 is the no-effect control and ±100 the full control effect; nearly all actives have a fitted effect of over 50% in size
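Glycolytic pyruvate kinase of T. brucei was incubated with substrate, test compound and 130 uM ADP for 45 minutes at room temperature. Luminescent Kinase-Glo Plus signal was measured after 10 minutes.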
RE007 growth inh = qHTS Assay for Inhibitors of the HIV-1 protein Vpr. S. pombe RE007 Vpr strain, BacTiter-Glo ATP luminescence, 24 h. Potency, µM (highest dose often 92.2 µM), for inactives: top-dose activity change, negative = less growth, usual class: inhibitors. hit rate 0.21% among 360,000. AID 651644, 2012; active means well fitted falling curve with a large enough effect; inconclusive means small, poorly fitted or top-dose-only effect; inactive means no such curve, though single readings can be large or run the other way; further: on the % scale 0 is the no-effect control and ±100 the full control effect; nearly all actives have a fitted effect of over 50% in size
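Fission yeast strain RE007, carrying one chromosomally integrated HIV-1 vpr copy, was seeded at OD 0.01 in PMG+AL medium with 23 nL pinned compound. After 24 h at 30 °C and 99% humidity, viability was read by BacTiter-Glo luminescence.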
SARS PLpro yeast = qHTS of Yeast-based Assay for SARS-CoV PLP | S. cerevisiae expressing SARS-CoV PLpro, growth rescue | Potency, µM (titrated, usually from 32.9 µM), for inactives: at the top dose activity, positive = growth rescue, most hits filed as activators | hit rate 0.19% among 330,000 | AID 485353, 2010; calls by dose curve; further: 0% is about no effect; nearly all actives have a fitted effect of over 55% in size
LmPK inh = qHTS Assay for Inhibitors of Leishmania Mexicana Pyruvate Kinase (LmPK). hit rate 0.37% among 290,000. Potency, µM (doses to about 57.5 µM), without a hit: at the top dose activity change, negative = inhibition, actives largely listed as inhibitors. Q27686. purified LmPK, Kinase-Glo ATP luminescence, 1 h; further: on the % scale 0 is the no-effect control and ±100 the full control effect
Target sequence (Q27686 whole entry, looked up): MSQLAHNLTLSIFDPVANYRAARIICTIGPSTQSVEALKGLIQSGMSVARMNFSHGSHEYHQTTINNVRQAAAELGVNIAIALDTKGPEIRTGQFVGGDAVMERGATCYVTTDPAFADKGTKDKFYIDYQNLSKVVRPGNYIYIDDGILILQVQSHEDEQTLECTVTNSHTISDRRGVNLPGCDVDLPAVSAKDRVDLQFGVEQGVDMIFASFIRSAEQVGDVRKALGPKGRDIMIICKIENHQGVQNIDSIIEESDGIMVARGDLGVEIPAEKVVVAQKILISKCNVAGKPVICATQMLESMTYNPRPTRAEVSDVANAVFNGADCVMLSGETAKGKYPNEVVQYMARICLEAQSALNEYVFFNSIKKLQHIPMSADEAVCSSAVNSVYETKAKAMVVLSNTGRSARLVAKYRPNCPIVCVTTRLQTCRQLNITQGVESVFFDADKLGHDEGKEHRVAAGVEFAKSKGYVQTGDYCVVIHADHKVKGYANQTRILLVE
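qHTS format; LmPK 0.1 nM; substrates PEP 0.5 mM and ADP 0.1 mM. One-hour room-temperature incubation, then coupled luciferase luminescence; 0.5 nM enzyme wells mark activation.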
The depositor's hits bear a star; ? = inconclusive; . = no result given; [ ] = dose if it differs, or a comment. An excerpt weighted towards active compounds, which were near 0.81% of everything screened. Unless noted, the call rests on the fitted dose curve; in most records, active means well fitted curve in the direction sought with a large enough effect; inconclusive means small, poorly fitted or top-dose-only effect, or another doubt; inactive means no such curve, though single readings can be large; an effect the other way counts as inactive or inconclusive. Potency means the concentration at half of the fitted maximal effect.

SMILES	AMA1 RON2 block	TbPYK inhibitor	RE007 growth inh	SARS PLpro yeast	LmPK inh
O=C(CSc1ccc(-c2ccccn2)nn1)NCc1ccc(Cl)cc1	14µM*	5%	-19%	22%	-12%
CC1=NN(c2ccccc2)C(=O)C1c1ccccc1 (configuration not stated)	-13%	-8%	1%	14µM*	-2%
COCc1c(C(=O)OCC(=O)NCCc2ccc(S(N)(=O)=O)cc2)oc2ccccc12	9%	2%	0%	-4%	.
CCN(CC)c1ccc2nc3c(=O)n(C)c(=O)n(C)c3nc2c1	.	1%	.	.	.
CN(C)c1ccc(/C=C/c2ccc3c4ccccc4ccc3[n+]2-c2ccccc2)cc1	11µM*	?	28µM*	-17%	1%
Cc1cc(C)c(-c2csc(NC(=O)C3=COCCO3)n2)cc1C	-8%	0%	13µM*	0%	.
CC1Cc2ccccc2N1Cc1cccc([N+](=O)[O-])c1 (configuration not stated)	10µM*	-1%	-4%	0%	-4%
Cc1cc(C)c2c(=O)n(CC(=O)NC3CCCC3)sc2n1	-9%	10µM*	-13%	-4%	-5%
Cn1c(=O)n(Cc2ccccc2Cl)c2ccccc21	6%	-22%	4%	0%	3%
Cc1ccn2c(c1)nc(=S)n2C(=O)c1ccccc1	0%	-28%	-2%	-26%	?
CCN(CC)c1ccc(/C=N\N2CCN(Cc3ccc(C)cc3)CC2)cc1	8.9µM*	-12%	-5%	-1%	-3%
Cc1cc([N+](=O)[O-])c2ccccc2[n+]1[O-]	2%	-1%	14µM*	-22%	-4%
CN1CCn2cnc(C(=O)Nc3ccc(CNC(=O)OC(C)(C)C)cc3)c2C1=O	-6%	0%	-20%	.	.
COC(=O)c1cccc(-n2sc3ccccc3c2=O)c1	22%	6.3µM*	?	-8%	.
NS(=O)(=O)c1ccc(CCNC(=O)CNCCc2ccccc2)cc1	40µM*	15%	8%	-1%	6%
O=C1CSC(c2ccc([N+](=O)[O-])cc2)N1Cc1ccccc1 (configuration not stated)	0%	-7%	12%	2%	-6%
CCOC(=O)c1c(-c2ccccc2)oc2ccc(NS(=O)(=O)c3ccc(C)cc3)cc12	.	2%	.	.	.
COc1cccc(-n2c(Cn3nc(C(F)F)cc3C(F)F)n[nH]c2=S)c1	5%	?	-7%	-15%	-5%
OCCCc1ccccc1	.	-5%	.	.	.
Cc1ccsc1-c1n[nH]c(=S)n1CC(C)C	43%	?	13%	8%	14µM*
Cc1oc(-c2nc3ccccc3n2C)cc1C(=O)c1ccccc1	9%	32µM*	?	-69%	13µM*
CC(=O)N[C@@H](C=O)[C@@H](O)[C@H](O)[C@H](O)CO	.	2%	.	.	.
O=C(c1sc2cc(F)ccc2c1Cl)N1CCN(c2cccc(Cl)c2)CC1	-20%	-1%	-12%	-24%	7%
C[C@@H](O)[C@H]1C(=O)N2C(C(=O)O)=C(S[C@@H]3CN[C@H](CNS(N)(=O)=O)C3)[C@H](C)[C@H]12	.	3%	.	.	.
CCCCCC1Nc2cc(C(F)(F)F)c(S(N)(=O)=O)cc2S(=O)(=O)N1 (configuration not stated)	.	4%	.	.	.
SMILES	AMA1 RON2 block	TbPYK inhibitor	RE007 growth inh	SARS PLpro yeast	LmPK inh
Cc1ccc(NS(=O)(=O)c2ccc3c(c2)CC(C)N3C(=O)C2CCC2)cc1Cl (configuration not stated)	.	-3%	.	.	.
COC(=O)C1=C(O)/C(=C/c2cccc(OC)c2O)N=C1C	-6%	-24%	-4%	-1%	25µM*
CCCCSC1(SCCCC)N=C(N)C2(C#N)C(c3ccccc3)NC(C)=C(C)C12C#N (configuration not stated)	-6%	1%	-18%	2%	4%
O=C(N/N=C/c1ccccc1)c1n[nH]c2c1CCCC2	5%	2%	15%	-1%	-9%
Cc1ccc(-n2cnc3cc(NCc4cccs4)ccc32)cc1	?	-13%	22µM*	-32%	6%
Cc1cc(C)cc(-n2c(SCC(=O)NC3CCCCC3)nc3c([nH]c4ccccc43)c2=O)c1	.	8%	.	.	.
CCOC(=O)[C@H](CCc1ccccc1)N[C@@H](C)C(=O)N(CC(=O)O)C1Cc2ccccc2C1	.	3%	.	.	.
Cc1ncc(CC(=O)n2cc(C(=O)c3cc(F)ccc3O)cn2)s1	64%	4%	-8%	-1%	-3%
CCOC(=O)CC(S(=O)(=O)c1ccccc1)S(=O)(=O)c1ccccc1	19%	-5%	2µM*	.	.
CN(C)c1ccc(/C=C/c2cccc[n+]2[O-])cc1	-7%	-18%	-3%	0%	-2%
O=P(O)(O)OC[C@@H](O)CO	.	0%	.	.	.
CCCCS(=O)(=O)N[C@@H](Cc1ccc(OCCCCC2CCNCC2)cc1)C(=O)O	.	3%	.	.	.
O=C(CCSc1ccccn1)c1ccccc1	58%	-9%	25µM*	10%	-22%
Cc1ccc(C(=O)Nc2nc3ccc(S(C)(=O)=O)cc3s2)o1	4%	-17%	?	-22%	14µM*
O=C(Nc1nccs1)c1cc2c(s1)CCCCC2	-9%	-22%	32µM*	-30%	14µM*
CN(C)c1ccc(/C=C/C=C2/C(=O)NC(=O)N(c3ccccc3)C2=O)cc1	?	?	-21%	0%	13µM*
CC(Oc1cccc(Cl)c1)C(=O)Nc1nc(-c2ccccn2)cs1 (configuration not stated)	4%	-5%	45µM*	-4%	.
COc1ccccc1-c1cn(CC[C@H]2CC[C@@H](NS(=O)(=O)c3ccccc3C)[C@@H](CO)O2)nn1	-6%	.	11%	.	.
CCC(=O)NC(/C=C/c1ccccc1)c1cc([N+](=O)[O-])c2cccnc2c1O (configuration not stated)	.	.	.	2.2µM*	6%
CC(C)(C)NC[C@H](O)CSc1nc(-c2ccc(C(N)=O)s2)cs1	.	1%	.	.	.
Cc1cc(C)nc(SC2=CS(=O)(=O)c3ccccc32)n1	8%	1%	14%	7%	4%
Cc1occc1C(=O)Nc1ccc2c(c1)CCC2	-13%	-21%	?	-25%	13µM*
Cc1ccc(OCc2n[nH]c(=S)n2-c2ccccc2)cc1C	92%	?	1%	0%	?
